From PubChem BioAssay (EPA / NIEHS)
Records with an inconclusive call do not appear. Activity calls are given as the source filed them. How the source made its calls, unless noted: active means hit-call score of the fitted dose curve at least 0.9, where 1 is the maximum; inactive means score below 0.9.

Legend:
[1] = target: Bile acid receptor (Homo sapiens) (UniProt Q96RI1); assay: OT_FXR_FXRSRC1_0480: Odyssey Thera (OT) 8-hour HEK293T Protein-Complementation Assay for Farnesoid X receptor/SRC-1 Co-activator (AID 2283383; active means hit-call score of the fitted dose curve at least 0.9, where 1 is the maximum)
Outline: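 Co-activator recruitment to FXR was measured in living HEK293T cells, where interaction of the two fused partners restored an active fluorescent reporter. Signal gain after 8 h treatment was referenced to DMSO.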

[2] = target: Bile acid receptor (Homo sapiens) (UniProt Q96RI1); assay: OT_FXR_FXRSRC1_1440: Odyssey Thera (OT) 24-hour HEK293T Protein-Complementation Assay for Farnesoid X receptor/SRC-1 Co-activator (AID 2283384; active means hit-call score of the fitted dose curve at least 0.9, where 1 is the maximum)
Outline: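 Cell-based binding reporter: interaction of FXR with SRC-1 brings reporter fragments together, giving a fluorescence signal read 24 h after dosing of HEK293T cells.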

[3] = target: Peroxisome proliferator-activated receptor gamma (Homo sapiens) (UniProt P37231); assay: OT_PPARg_PPARgSRC1_0480: Odyssey Thera (OT) 8-hour Protein-Complementation Assay for Peroxisome Proliferator-activated Receptor Gamma / SRC-1 Co-activator (AID 2283387; active means hit-call score of the fitted dose curve at least 0.9, where 1 is the maximum;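 further: nuclear to cytoplasmic split Venus YFP fluorescence ratio reporting PPARg SRC-1 interaction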)
Outline: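 Read-out: 488 nm N/C fluorescence ratio from complemented Venus YFP fragments, ≥350 cells per image, gain-of-signal fitted against DMSO baseline. Fusions of PPARg/SRC-1 with IFP1/IFP2 expressed transiently in HEK293T; compounds applied 8 h.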

[4] = target: Peroxisome proliferator-activated receptor gamma (Homo sapiens) (UniProt P37231); assay: OT_PPARg_PPARgSRC1_1440: Odyssey Thera (OT) 24-hour Protein-Complementation Assay for Peroxisome Proliferator-activated Receptor Gamma/ SRC-1 Co-activator (AID 2283388; active means hit-call score of the fitted dose curve at least 0.9, where 1 is the maximum;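 further: nuclear to cytoplasmic ratio of reconstituted Venus YFP fluorescence in fixed imaged cells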)
Outline: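 Readout: nuclear-to-cytoplasmic 488 nm fluorescence ratio, ≥350 cells per image, 8 images per well, after 24 h compound exposure of HEK293T expressing PPARg/SRC-1 split-YFP fusions. Activity fitted in positive direction against DMSO.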

[5] = target: Retinoic acid receptor RXR-alpha (Homo sapiens) (UniProt P19793); assay: OT_NURR1_NURR1RXRa_1440: Odyssey Thera (OT) 24-hour HEK293T Protein Complementation Assay for Nurr1/retinoid X receptor (RXR) (AID 2283386; active means hit-call score of the fitted dose curve at least 0.9, where 1 is the maximum)
Outline: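 Measured as fluorescence from a reconstituted split reporter, this 24 h HEK293T complementation assay scores compound-induced gain of Nurr1/RXRα association relative to DMSO.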

[6] = CEETOX_H295R_OHPREG: CeeTox H295R High-throughput Steroidogenesis Assay for OH-Pregnenolone (OHPREG) (AID 2283434); details: actives raise or lower the signal
Outline: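 Hormone levels in spent medium were measured by tandem mass spectrometry following liquid-liquid extraction. Cells (H295R) had been forskolin-stimulated (10 uM, 48 h) before a 48 h chemical exposure at 0.1% DMSO, with activity fitted in both directions against DMSO.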

[7] = CEETOX_H295R_OHPROG: CeeTox H295R High-throughput Steroidogenesis Assay for OH-Progesterone (OHPROG) (AID 2283435); details: actives raise or lower the signal;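 on AC50: human adrenal H295R cells primed 48 h with 10 µM forskolin; 17alpha-hydroxyprogesterone secreted into medium measured by HPLC-MS/MS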
Outline: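 Secreted 17alpha-hydroxyprogesterone is read by tandem MS from media of forskolin-primed H295R cells dosed with chemical for 48 h. Activity is fitted in both directions against DMSO baseline; cytotoxic concentrations are re-tested diluted.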

[8] = CEETOX_H295R_CORTIC: CeeTox H295R High-throughput Steroidogenesis Assay for Corticosterone (CORTIC) (AID 2283437); details: actives raise or lower the signal;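 further: corticosterone secreted into medium quantified by mass spectrometry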
Outline: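 Corticosterone secreted into medium is measured by reverse-phase HPLC with tandem MS following liquid-liquid extraction. Cells are forskolin-stimulated (10 uM, 48 h) before 48 h test exposure; activity fitted in both directions against DMSO.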

[9] = CEETOX_H295R_CORTISOL: CeeTox H295R High-throughput Steroidogenesis Assay for Cortisol (AID 2283438); details: actives raise or lower the signal;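 further: cortisol secreted into medium quantified by LC-MS/MS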
Outline: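 Human adrenocortical H295R cells (passage ≤10) received test chemicals for 48 h after forskolin priming. Secreted cortisol was measured by LC-MS/MS.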

[10] = CEETOX_H295R_DOC: CeeTox H295R High-throughput Steroidogenesis Assay for DOC (AID 2283439); details: actives raise or lower the signal
Outline: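 Secreted DOC was quantified from H295R media by HPLC-MS/MS after 48 h chemical exposure following 48 h forskolin (10 uM) prestimulation. Values were fitted in both directions relative to DMSO, the negative control and baseline.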

[11] = CEETOX_H295R_ESTRADIOL: CeeTox H295R High-throughput Steroidogenesis Assay for Estradiol (AID 2283440); details: actives raise or lower the signal;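 further: estradiol secreted into medium quantified by LC-MS/MS after dansyl derivatisation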
Outline: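 H295R, 48 h forskolin (10 uM) prestim → 48 h compound, 0.1% DMSO final. Estradiol in medium: MTBE extraction, dansyl chloride derivatization, LC-MS/MS. Fit bidirectional vs DMSO baseline; MTT viability in same wells.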

[12] = read-out: Tumor necrosis factor receptor superfamily member 6 (Homo sapiens) (UniProt P25445); assay: LTEA_HepaRG_FAS: Life Technologies and Expression Analysis (LTEA) Assay for Fas cell surface death receptor (FAS) using HepaRG (AID 2283447); details: mRNA level, 48 h; actives raise or lower the signal
Outline: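 FAS transcript level was measured by TaqMan qRT-PCR against three housekeeping genes after 48 h chemical exposure. Cells were HepaRG, 0.5% DMSO vehicle, with a top concentration of 100 uM and half-log dilutions over eight points, in duplicate.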

[13] = read-out: Fatty acid synthase (Homo sapiens) (UniProt P49327); assay: LTEA_HepaRG_FASN: Life Technologies and Expression Analysis (LTEA) Assay for Fatty Acid Synthase (FASN) using HepaRG (AID 2283448); details: mRNA level, 48 h; actives raise or lower the signal
Outline: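 Transcript-level assay: HepaRG liver cells are treated for 48 h across an eight-point range topping at 100 uM, and FASN mRNA, normalized to three housekeeping genes, is compared with DMSO controls in both directions.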

[14] = read-out: Cyclin D2 (CCND2), CCND2 (gene 894); assay: LTEA_HepaRG_CCND2: Life Technologies and Expression Analysis (LTEA) Assay for Cyclin D2 (CCND2) using HepaRG (AID 2283449); details: mRNA level, 48 h; actives raise or lower the signal
Outline: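 Read-out is CCND2 mRNA level measured by qRT-PCR in human HepaRG liver cells and normalised to three housekeeping genes. Chemicals were applied for 48 h at up to 100 uM, with gain or loss fitted relative to 0.5% DMSO.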

[15] = read-out: Cyclin Dependent Kinase Inhibitor 1A (CDKN1A), CDKN1A (gene 1026); assay: LTEA_HepaRG_CDKN1A: Life Technologies and Expression Analysis (LTEA) Assay for Cyclin Dependent Kinase Inhibitor 1A (CDKN1A) using HepaRG (AID 2283450); details: mRNA level, 48 h; actives raise or lower the signal
Outline: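 HepaRG, 48 h dosing, 8-pt half-log series from 100 uM top, 0.5% DMSO vehicle, duplicates. Readout: TaqMan qRT-PCR of CDKN1A transcript, housekeeping-normalized (ACTB, GAPDH, POLR2A). Up/down curve fit relative to DMSO.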

[16] = read-out: Cyclin D1 (CCND1), CCND1 (gene 595); assay: LTEA_HepaRG_CCND1: Life Technologies and Expression Analysis (LTEA) Assay for Cyclin D1 (CCND1) using HepaRG (AID 2283451); details: mRNA level, 48 h; actives raise or lower the signal
Outline: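 qRT-PCR (Fluidigm 96.96 array) read-out of transcript level, housekeeping-normalized (ACTB/GAPDH/POLR2A). HepaRG cells, 48 h chemical exposure, 8-point half-log series from 100 uM, 0.5% DMSO vehicle; gain or loss relative to DMSO baseline.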

[17] = read-out: catalase (CAT), CAT (gene 847); assay: LTEA_HepaRG_CAT: Life Technologies and Expression Analysis (LTEA) Assay for catalase (CAT) using HepaRG (AID 2283452); details: mRNA level, 48 h; actives raise or lower the signal
Outline: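 Expression of CAT was quantified by TaqMan qRT-PCR with ACTB/GAPDH/POLR2A normalization after 48 h chemical exposure of HepaRG. Eight-point half-log series, top 100 uM, in 0.5% DMSO; gain or loss fitted against vehicle.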

[18] = read-out: flavin-containing dimethylaniline monooxygenases 3 (FMO3), FMO3 (gene 2328); assay: LTEA_HepaRG_FMO3: Life Technologies and Expression Analysis (LTEA) Assay for flavin-containing dimethylaniline monooxygenases 3 (FMO3) using HepaRG (AID 2283453); details: mRNA level, 48 h; actives raise or lower the signal
Outline: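 HepaRG, 48 h exposure, 8-pt half-log series from 100 uM, 0.5% DMSO vehicle, duplicates; FMO3 transcript by Fluidigm TaqMan qRT-PCR, housekeeping-normalized; gain/loss fit vs DMSO.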

[19] = CEETOX_H295R_ANDR: CeeTox H295R High-throughput Steroidogenesis Assay for Androstenedione (ANDR) (AID 2283436); details: actives raise or lower the signal;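 further: human H295R adrenal cells exposed for 48 h with androstenedione measured in medium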
Outline: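 Read-out is androstenedione secreted into medium, measured by tandem mass spectrometry after liquid-liquid extraction. Cells were H295R, dosed for 48 h per modified OECD 456; activity fitted in both directions relative to DMSO.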

[20] = target: Retinoic acid receptor RXR-alpha (Homo sapiens) (UniProt P19793); assay: OT_NURR1_NURR1RXRa_0480: Odyssey Thera (OT) 8-hour HEK293T Protein Complementation Assay for Nurr1/retinoid X receptor (RXR) (AID 2283385; active means hit-call score of the fitted dose curve at least 0.9, where 1 is the maximum)
Outline: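 Compounds are applied to HEK293T cells carrying Nurr1 and RXRα linked to reporter fragments. After 8 h, fluorescence intensity reports heterodimer formation, with DMSO as baseline.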

Measured: AC50

Peroxisome proliferator-activated receptor gamma (Homo sapiens), sequence (P37231 whole entry, looked up, the tested form may be a part): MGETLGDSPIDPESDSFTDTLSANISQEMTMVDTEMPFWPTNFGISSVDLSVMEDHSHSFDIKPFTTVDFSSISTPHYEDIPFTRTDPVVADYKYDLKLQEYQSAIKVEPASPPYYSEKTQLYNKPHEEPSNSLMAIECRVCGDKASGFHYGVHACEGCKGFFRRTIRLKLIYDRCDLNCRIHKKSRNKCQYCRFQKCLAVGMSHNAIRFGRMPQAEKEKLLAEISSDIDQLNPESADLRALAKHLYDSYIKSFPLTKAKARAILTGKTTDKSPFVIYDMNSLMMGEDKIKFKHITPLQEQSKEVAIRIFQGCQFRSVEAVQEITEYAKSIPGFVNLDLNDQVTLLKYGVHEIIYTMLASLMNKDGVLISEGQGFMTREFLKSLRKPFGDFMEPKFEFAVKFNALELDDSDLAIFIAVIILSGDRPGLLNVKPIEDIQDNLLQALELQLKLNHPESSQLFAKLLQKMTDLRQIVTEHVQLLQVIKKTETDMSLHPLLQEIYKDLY
Fatty acid synthase (Homo sapiens), sequence (P49327 whole entry, looked up): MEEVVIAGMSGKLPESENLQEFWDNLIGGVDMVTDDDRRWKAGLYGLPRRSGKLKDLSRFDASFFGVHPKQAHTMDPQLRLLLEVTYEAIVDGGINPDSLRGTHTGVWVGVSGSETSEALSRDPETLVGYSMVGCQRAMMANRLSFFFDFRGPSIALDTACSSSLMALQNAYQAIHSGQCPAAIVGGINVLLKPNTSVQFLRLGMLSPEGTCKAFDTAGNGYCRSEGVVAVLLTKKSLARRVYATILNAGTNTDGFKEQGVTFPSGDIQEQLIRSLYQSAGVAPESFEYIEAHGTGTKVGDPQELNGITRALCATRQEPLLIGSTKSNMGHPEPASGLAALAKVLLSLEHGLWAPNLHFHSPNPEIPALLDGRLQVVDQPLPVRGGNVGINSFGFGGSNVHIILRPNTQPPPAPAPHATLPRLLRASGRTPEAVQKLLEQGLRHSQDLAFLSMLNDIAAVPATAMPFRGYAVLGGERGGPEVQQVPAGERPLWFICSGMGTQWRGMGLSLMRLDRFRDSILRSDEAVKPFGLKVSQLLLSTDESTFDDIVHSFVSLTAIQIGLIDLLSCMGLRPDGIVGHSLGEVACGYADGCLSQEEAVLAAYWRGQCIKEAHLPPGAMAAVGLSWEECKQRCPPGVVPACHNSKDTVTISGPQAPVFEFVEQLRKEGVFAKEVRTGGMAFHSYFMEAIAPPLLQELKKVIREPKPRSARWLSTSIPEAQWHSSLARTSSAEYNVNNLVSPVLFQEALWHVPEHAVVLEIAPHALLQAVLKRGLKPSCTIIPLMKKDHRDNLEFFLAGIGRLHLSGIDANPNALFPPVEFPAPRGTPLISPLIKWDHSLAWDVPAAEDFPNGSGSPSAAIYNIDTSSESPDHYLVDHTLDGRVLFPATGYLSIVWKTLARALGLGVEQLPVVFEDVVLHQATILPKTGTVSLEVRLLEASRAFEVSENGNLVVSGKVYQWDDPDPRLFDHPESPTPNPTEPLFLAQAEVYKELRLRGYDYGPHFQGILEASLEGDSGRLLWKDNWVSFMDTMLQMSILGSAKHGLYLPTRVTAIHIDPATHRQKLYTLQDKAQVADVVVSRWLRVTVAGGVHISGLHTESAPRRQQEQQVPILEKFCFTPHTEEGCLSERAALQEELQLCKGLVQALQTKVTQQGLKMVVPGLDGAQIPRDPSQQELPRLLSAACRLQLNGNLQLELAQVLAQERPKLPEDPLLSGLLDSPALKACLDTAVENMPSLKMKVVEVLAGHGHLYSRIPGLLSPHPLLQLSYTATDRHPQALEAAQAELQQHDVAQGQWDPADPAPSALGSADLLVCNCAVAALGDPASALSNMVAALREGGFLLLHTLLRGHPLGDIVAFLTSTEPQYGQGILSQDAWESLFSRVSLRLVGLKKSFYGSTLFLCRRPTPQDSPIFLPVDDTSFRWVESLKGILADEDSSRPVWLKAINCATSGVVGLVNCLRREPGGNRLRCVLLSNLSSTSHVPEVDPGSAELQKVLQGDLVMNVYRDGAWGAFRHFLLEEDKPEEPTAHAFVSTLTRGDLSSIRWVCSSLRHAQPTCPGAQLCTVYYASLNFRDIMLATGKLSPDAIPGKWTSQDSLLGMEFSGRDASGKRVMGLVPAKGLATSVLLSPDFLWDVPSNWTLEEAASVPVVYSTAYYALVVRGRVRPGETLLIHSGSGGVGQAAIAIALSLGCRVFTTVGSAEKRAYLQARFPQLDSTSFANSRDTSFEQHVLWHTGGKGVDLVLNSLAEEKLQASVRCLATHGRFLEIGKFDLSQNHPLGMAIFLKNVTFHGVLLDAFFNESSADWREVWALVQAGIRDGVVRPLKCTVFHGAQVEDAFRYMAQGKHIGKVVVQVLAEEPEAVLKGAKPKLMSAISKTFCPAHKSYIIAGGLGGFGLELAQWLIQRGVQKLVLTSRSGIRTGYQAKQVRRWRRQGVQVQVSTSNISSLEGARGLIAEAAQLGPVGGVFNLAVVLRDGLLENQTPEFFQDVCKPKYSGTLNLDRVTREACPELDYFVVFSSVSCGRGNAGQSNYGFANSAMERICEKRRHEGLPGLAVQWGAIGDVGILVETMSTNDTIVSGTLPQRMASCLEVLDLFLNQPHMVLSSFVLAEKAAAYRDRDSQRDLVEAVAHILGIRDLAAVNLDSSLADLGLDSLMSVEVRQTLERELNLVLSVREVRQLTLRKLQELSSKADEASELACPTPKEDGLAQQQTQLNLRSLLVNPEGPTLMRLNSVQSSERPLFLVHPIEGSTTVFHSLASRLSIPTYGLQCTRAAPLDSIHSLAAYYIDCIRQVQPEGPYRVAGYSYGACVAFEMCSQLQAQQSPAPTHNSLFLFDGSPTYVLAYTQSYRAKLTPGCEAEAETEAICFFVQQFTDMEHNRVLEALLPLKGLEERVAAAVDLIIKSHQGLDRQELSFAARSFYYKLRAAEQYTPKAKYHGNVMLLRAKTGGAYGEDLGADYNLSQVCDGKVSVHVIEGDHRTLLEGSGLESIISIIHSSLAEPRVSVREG
Bile acid receptor (Homo sapiens), sequence (Q96RI1 whole entry, looked up, the tested form may be a part): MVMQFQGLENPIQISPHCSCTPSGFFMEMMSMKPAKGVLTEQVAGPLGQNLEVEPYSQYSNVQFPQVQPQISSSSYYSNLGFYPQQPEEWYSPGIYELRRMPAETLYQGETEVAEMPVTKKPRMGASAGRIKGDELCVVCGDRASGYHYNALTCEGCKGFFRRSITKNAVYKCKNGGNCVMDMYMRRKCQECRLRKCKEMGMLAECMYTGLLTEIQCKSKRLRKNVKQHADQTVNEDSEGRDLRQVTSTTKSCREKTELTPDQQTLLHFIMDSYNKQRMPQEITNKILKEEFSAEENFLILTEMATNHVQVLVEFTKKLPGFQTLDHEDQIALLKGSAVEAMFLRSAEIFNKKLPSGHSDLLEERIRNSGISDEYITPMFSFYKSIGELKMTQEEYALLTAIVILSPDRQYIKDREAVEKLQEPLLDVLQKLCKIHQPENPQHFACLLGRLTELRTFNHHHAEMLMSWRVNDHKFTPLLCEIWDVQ
Retinoic acid receptor RXR-alpha (Homo sapiens), sequence (P19793 whole entry, looked up, the tested form may be a part): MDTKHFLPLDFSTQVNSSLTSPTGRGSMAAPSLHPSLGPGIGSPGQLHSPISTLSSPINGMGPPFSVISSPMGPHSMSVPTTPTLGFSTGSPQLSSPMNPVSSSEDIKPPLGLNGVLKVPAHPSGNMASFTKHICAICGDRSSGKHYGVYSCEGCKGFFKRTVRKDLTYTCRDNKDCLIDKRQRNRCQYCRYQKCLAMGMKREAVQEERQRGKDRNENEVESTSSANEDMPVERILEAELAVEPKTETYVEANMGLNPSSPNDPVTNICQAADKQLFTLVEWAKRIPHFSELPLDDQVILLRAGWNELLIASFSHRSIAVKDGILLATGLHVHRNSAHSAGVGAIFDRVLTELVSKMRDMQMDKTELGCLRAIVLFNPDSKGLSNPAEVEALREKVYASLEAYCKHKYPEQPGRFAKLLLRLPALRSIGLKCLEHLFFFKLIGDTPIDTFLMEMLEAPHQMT

CCCCN(CC)C(=O)SCCC
inactive: [1] | [2] | [3] | [4]

O=P(Oc1ccccc1)(Oc1ccccc1)Oc1ccccc1
active: [1] 11.9 µM | [6] 3.68 µM | [7] 1.85 µM | [15] 77.7 µM
inactive: [2] | [5] | [3] | [4] | [8] | [9] | [10] | [11] | [12] | [13] | [14] | [16] | [17] | [18]

CCNc1nc(Cl)nc(NC(C)(C)C)n1
active: [6] 9.93 µM
inactive: [1] | [2] | [5] | [3] | [4] | [7] | [19] | [8] | [9] | [10] | [11] | [12] | [13] | [14] | [15] | [16] | [17] | [18]

CCCCOCC1CO1 (stereo unspecified)
inactive: [20] | [5] | [3] | [4]

CCCCC(CC)COC(=O)c1c(Br)c(Br)c(Br)c(Br)c1C(=O)OCC(CC)CCCC (stereo unspecified)
inactive: [1] | [2] | [5] | [3] | [4]

ClC(Cl)(Cl)c1ccccc1
inactive: [1] | [2] | [12] | [13] | [14] | [15] | [16] | [17] | [18]

CC(C)(C)N(NC(=O)c1ccc(Cl)cc1)C(=O)c1ccccc1
active: [1] 70.1 µM
inactive: [2] | [5] | [3] | [4]

CCC(C)(C)c1ccc(O)cc1
inactive: [2] | [3] | [4] | [6] | [8] | [9] | [11] | [12] | [14] | [15] | [16] | [17] | [18]
active: [1] 60.9 µM | [5] 66.4 µM | [7] 15.5 µM | [10] 21.9 µM
